Among the data in PubChem BioAssay AID1347051 (National Center for Advancing Translational Sciences (NCATS), 2019) are Potency values, retold here.

Among all 1,400 compounds or so, about 980 (70%) were called active. Roughly 16% stayed inconclusive and do not appear here. Calls follow the shape of the full dose curve. The set was probably picked from earlier hits. Only a sample is shown.
Potency is read from the fitted curve at half-maximal effect.

This assay in a line: Natriuretic polypeptide receptor (hNpr1) antagonism - Counterscreen GloSensor control cell line. Also: nearly all actives have a fitted effect of over 70% in size. To be noted: HEK293 GloSensor cGMP, SNP-stimulated, luminescence; series mostly up to 57.6 µM. How it is done:
cGMP production was measured using a circular permutated firefly luciferase (FLuc) enzyme functionally linked to the cGMP binding domain of human phosphodiesterase 5 (GloSensor technology pGS-40F, (Fan, F. et al. 2008). The cGMP-sensor was expressed in human embryonic kidney 293 (HEK-293) cells and FLuc activity was measured after stimulation with the NO-donor sodium nitroprusside (SNP). SNP activates the endogenously expressed soluble guanylyl cyclase (GC) producing cGMP which then binds to the GloSensor resulting in FLuc activation, the enzymatic activity of which can be measured as bioluminescence with addition of luciferin substrate. F. Fan, B. F. Binkowski, B. L. Butler, P. F. Stecha, M. K. Lewis, K. V. Wood, Novel genetically encoded biosensors using firefly luciferase. ACS Chem Biol 3, 346-351 (2008).
PROTOCOL TABLE (as described by Inglese J, Shamu CE and Guy RK. 2007) SEQUENCE No. (e.g., 1, 2, 3, etc.); PARAMETER (e.g., Cells, Incubation, Reagent, etc.); VALUE and DESCRIPTION. 1. Cells. Seed 1500 HEK293 cGMP-sensor cells per well in 4uL into Greiner 1536-well white/solid bottom high base, TC plates. 2. Incubation. Incubate plated cells at 37C in 5% CO2, 95% RH overnight. 3. Reagent. Add 1uL per well GloSensor reagent from Promega (2% final concentration) or CO2 independent media vehicle control to respective columns of Greiner 1536-well plates. 4. Incubation. Incubate plated cells at room temperature for 2 h, protect from light. 5. Compounds. Library compounds and DMSO vehicle control added at 23nL per well, transferred by Pin Tool. 6. Incubation. Incubate plated cells for 30 min. at room temperature, protect from light. 7. Detector. GloSensor baseline pre-read luminescence measured using CCD-based camera (Viewlux). 8. Compound. Add 1uL of sodium nitroprusside (SNP) to 50 uM final concentration to stimulate soluble guanylyl cyclase (GC) or CO2 independent media as vehicle control. 9. Incubation. Incubate treated cells at room temperature for 20 min., protect from light. 10. Detector. GloSensor post-SNP luminescence measured using CCD-based camera (Viewlux). NOTES (numbers refer to Sequence numbers above; values are from representative experiments) 1. HEK293 cells expressing GIP/pGS-40F were grown to 85-95% confluence (48-72 h) in T175 culture flasks (CO2 independent media supplemented with 10% FBS, 1% Pen/Strep antibiotics, and 1 ug/mL puromycin). Trypsinize and harvest cells from T175 culture flasks and filter through 40 um cell strainer. Cells counted with Invitrogen Countess (30,000,000 - 50,000,000 cells/flask). Cells diluted to a final concentration of 375 cells/uL in CO2 independent media and a Millipore multidrop used to dispense 1500 cells per well (4uL/well) into 13 1536-well Greiner White/Solid bottom, high base tissue-culture treated (TC) plates and one Aurora 1536-well Black/Clear bottom, low base, TC plate (for visual inspection of cell health throughout the duration of the assay). 2. Cells incubated for 24 h. at 37C in 95% RH incubator with metal lid having gas-exchange holes. 3. Prepare GloSensor Reagent (Promega): Reconstitute GloSensor luciferase substrate by adding 8.2mL Hepes buffer to 250mg substrate, mix well, protect from light and stored at -80C. Prepare a fresh 12% GloSensor solution in CO2 independent supplemented plating media (see above). Mix well and store at ambient temperature, protected from light. 1uL 12% GloSensor Luciferase Reagent added (2% final concentration) to respective columns of 13 x 1536-well Greiner plate with BioRaptr, 1uL CO2 independent plating media added to respective columns as vehicle control with BioRaptr. 4. Cells incubated for 2 h. at ambient temperature, protected from light with metal lid having gas-exchange holes. 5. 23nL of library compounds or DMSO vehicle control transferred to 13 Greiner white/solid bottom high base, TC plates in 11 interplate 1:3 titrations (see Yasgar, A. et al. 2008) with Pintool. 6. […]
A general note: Counterscreens check selectivity or assay interference.
On to `COc1cc2c(cc1Oc1cccc(N(C)C)c1)NC(=O)C21CCN(CCC(C)C)CC1`, for which the Potency was 31.4 µM (active). For the compound `COc1cc2c(cc1Oc1cccc(N(C)C)c1)NC(=O)C21CCN(c2cnccn2)CC1`, the Potency is 21.7 µM (active). As for `COc1cc2c(cc1OCc1ccncc1)NC(=O)C21CCN(c2ncc(F)cn2)CC1`, the Potency is 44.4 µM (active). On to `COc1cc2c(cc1Oc1cccc(N(C)C)c1)NC(=O)C21CCN(Cc2ccccn2)CC1`, for which the Potency is 19.3 µM (active). In the case of `CCC(CC)c1cc([C@H]2CN3CC[C@H]2C[C@@H]3CNS(=O)(=O)Cc2ccccc2)nc(-c2ccncc2)n1` it was “inactive”; in that of `CCC(CC)c1cc([C@H]2CN3CC[C@H]2C[C@@H]3CNC(=O)NCc2ccccc2)nc(-c2ccncc2)n1`, “inactive”; in that of `CCC(CC)c1cc([C@H]2CN3CC[C@H]2C[C@@H]3CNS(=O)(=O)c2ccccc2C#N)nc(-c2ccncc2)n1`, “inactive”.
